Data from PubChem BioAssay (EPA / NIEHS).
Activity calls are given as the source filed them. How the source made its calls: active means hit-call score of the fitted dose curve at least 0.9, where 1 is the maximum; inactive means score below 0.9.

Experiments:
[1] = ATG_CRE_CIS: Attagene CIS-FACTORIAL HepG2 Assay for human cAMP Responsive Element (CRE) binding protein 3 (AID 2282926); details: HepG2 CRE cis-reporter, Attagene multiplexed mRNA; actives raise or lower the signal
Procedure, shortened: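 Human liver HepG2, transient MRTU transfection, 24 h compound exposure. Total RNA → oligo(dT) RT → PCR → 6-FAM primer extension → HpaI cut → CE. Activity called both directions vs DMSO.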

[2] = biological target: CCAAT/enhancer-binding protein beta (Homo sapiens) (UniProt P17676); assay: ATG_C_EBP_CIS: Attagene CIS-FACTORIAL HepG2 Assay for human CCAAT/Enhancer Binding Protein (C/EBP) beta (AID 2282927); details: HepG2 Attagene cis-factorial transcription factor reporter; actives raise or lower the signal
Procedure, shortened: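 Following a 24 h incubation with test chemical, transfected HepG2 cells yielded RNA whose reporter transcripts were quantified by RT-PCR and fluorescent capillary electrophoresis, with DMSO serving as baseline for bidirectional fitting.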

[3] = ATG_CMV_CIS: Attagene CIS-FACTORIAL HepG2 Assay for human CMV (Internal Marker) (AID 2282928); details: HepG2 CMV promoter reporter, transcription factor profiling; actives raise or lower the signal;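 further: endpoint acts as a background internal control marker rather than a target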
Procedure, shortened: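 HepG2 cells transiently transfected with multiple cis-regulated reporter units; 24 h compound exposure. Reporter mRNA quantified by RT-PCR, 6-FAM primer-extension labeling, HpaI digestion and capillary electrophoresis; bidirectional fitting against DMSO baseline.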

[4] = ATG_DR4_LXR_CIS: Attagene CIS-FACTORIAL HepG2 Assay for human Liver X Receptor (LXR), DR4 submotif (AID 2282929); details: HepG2 Attagene DR4 cis-reporter, mRNA transcription; actives raise or lower the signal
Procedure, shortened: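 Cells were transfected with multiple reporter transcription units, exposed to chemicals for 24 hours, then lysed for RNA. Reporter mRNA induction was measured by RT-PCR with capillary electrophoresis detection and fitted in both directions relative to DMSO.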

[5] = biological target: Aryl hydrocarbon receptor (Homo sapiens) (UniProt P35869); assay: ATG_Ahr_CIS: Attagene CIS-FACTORIAL HepG2 Assay for human Aryl Hydrocarbon Receptor (Ahr) (AID 2282930); details: HepG2 AhR cis-factorial reporter transcription; actives raise or lower the signal
Procedure, shortened: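 Values derive from bidirectional fitting against DMSO negative control. Underlying signal: cis-element reporter mRNA in transiently transfected HepG2, harvested 24 h post-dose and measured by RT-PCR plus capillary electrophoresis.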

[6] = ATG_AP_1_CIS: Attagene CIS-FACTORIAL HepG2 Assay for human Activator Protein 1 (AP-1) (AID 2282931); details: HepG2 Attagene cis-factorial AP-1 reporter mRNA; actives raise or lower the signal
Procedure, shortened: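 Endogenous transcription-factor activity in human HepG2 liver cells is read through a cis-promoter reporter transcript, sampled 24 h after dosing. Detection uses RT-PCR with capillary electrophoresis; values come from bidirectional fitting relative to DMSO.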

[7] = ATG_BRE_CIS: Attagene CIS-FACTORIAL HepG2 Assay for human Bone Morphogenetic Protein (BMP) Response Element (BRE) (AID 2282933); details: HepG2 BMP response element reporter, Attagene transcription factor profiling; actives raise or lower the signal
Procedure, shortened: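 Read-out: reporter mRNA induction quantified by RT-PCR and capillary electrophoresis after 24 h chemical exposure of transfected HepG2 cells. Endogenous factor activity on the BMP response element; gain or loss fitted against DMSO baseline.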

[8] = biological target: Retinoic acid receptor alpha (Homo sapiens) (UniProt P10276); assay: ATG_DR5_RAR_CIS: Attagene CIS-FACTORIAL HepG2 Assay for human Retinoic Acid Receptor Alpha (RARE), DR5 submotif (AID 2282934); details: HepG2 Attagene cis-factorial RARE DR5 reporter, mRNA; actives raise or lower the signal;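 on AC50: reporter responds to endogenous RAR alpha beta and gamma in HepG2 not RARA alone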
Procedure, shortened: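 Endpoint fitted in both directions relative to DMSO as negative control. It reflects DR5 cis-element reporter mRNA induction in transiently transfected HepG2 cells, measured 24 h after dosing through RT-PCR and fluorescent capillary electrophoresis.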

[9] = biological target: Transcription factor E2F1 (Homo sapiens) (UniProt Q01094); assay: ATG_E2F_CIS: Attagene CIS-FACTORIAL HepG2 Assay for human E2F Transcription Factor 1 (AID 2282935); details: HepG2 Attagene cis-reporter, E2F reporter RNA transcripts; actives raise or lower the signal
Procedure, shortened: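 HepG2 cells transiently transfected with multiplexed cis-element reporter units, dosed for 24 h. Reporter mRNA measured by RT-PCR, 6-FAM primer-extension labeling, HpaI digestion and capillary electrophoresis; bidirectional fit versus DMSO baseline.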

[10] = ATG_E_Box_CIS: Attagene CIS-FACTORIAL HepG2 Assay for human Enhancer Box (E-box) (AID 2282936); details: HepG2 E-box cis-reporter transcription, actives raise or lower the signal
Procedure, shortened: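 HepG2 cells transiently transfected with multiplexed cis-element reporter units sensing endogenous transcription factor activity; 24 h compound exposure. Reporter mRNA measured by RT-PCR, 6-FAM primer extension, HpaI digestion and capillary electrophoresis; bidirectional fit versus DMSO.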

[11] = ATG_M_61_CIS: Attagene CIS-FACTORIAL HepG2 Assay for M61 Transcription Factor (Internal Marker) (AID 2282937); details: HepG2 Attagene CIS-FACTORIAL M61 internal marker reporter; actives raise or lower the signal
Procedure, shortened: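 Cells were transfected with reporter units under cis-regulatory promoters, treated with chemicals for 24 h, then lysed for RNA. Reporter transcripts were quantified by RT-PCR and capillary electrophoresis, and activity was fitted bidirectionally against DMSO.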

[12] = ATG_EGR_CIS: Attagene CIS-FACTORIAL HepG2 Assay for human Early Growth Response 1 (EGR1) (AID 2282938); details: HepG2 Attagene CIS-FACTORIAL EGR reporter mRNA; actives raise or lower the signal
Procedure, shortened: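 Endogenous TF activity in HepG2 liver cells was gauged through cis-promoter reporter constructs transiently transfected. After 24 h dosing, reporter mRNA was quantified by RT-PCR and capillary electrophoresis, and curves fitted in both directions versus DMSO.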

[13] = ATG_M_19_CIS: Attagene CIS-FACTORIAL HepG2 Assay for M19 Transcription Factor (Internal Marker) (AID 2282939); details: HepG2 Attagene CIS-FACTORIAL M19 internal marker reporter; actives raise or lower the signal
Procedure, shortened: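 Readout: fluorescent reporter-transcript fragments by capillary electrophoresis after RT-PCR. Human HepG2 liver cells carried transfected MRTU constructs reporting endogenous transcription-factor activity; exposure 24 h. Gain or loss of signal fitted relative to DMSO.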

[14] = ATG_Ets_CIS: Attagene CIS-FACTORIAL HepG2 Assay for human Erythroblast Transformation Specific (ETS) (AID 2282941); details: HepG2 ETS cis-reporter transcription, actives raise or lower the signal
Procedure, shortened: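 HepG2 cells transiently transfected with cis-promoter reporter transcription units were dosed for 24 h; reporter mRNA was measured by RT-PCR, 6-FAM primer extension, HpaI digestion and capillary electrophoresis, with bidirectional fitting against DMSO baseline.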

[15] = biological target: Hepatocyte nuclear factor 3-beta (Homo sapiens) (UniProt Q9Y261); assay: ATG_FoxA2_CIS: Attagene CIS-FACTORIAL HepG2 Assay for human Forkhead box A2 (FOXA2) (AID 2282942); details: HepG2 cis-reporter transcription factor activity, 24 h; actives raise or lower the signal
Procedure, shortened: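 Endogenous transcription factor activity was read in HepG2 cells carrying transiently transfected cis-promoter reporter units. After 24 h dosing, reporter mRNA was quantified by RT-PCR and capillary electrophoresis, and values fitted bidirectionally versus DMSO.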

[16] = ATG_FoxO_CIS: Attagene CIS-FACTORIAL HepG2 Assay for human Forkhead box O (FoxO) (AID 2282943); details: HepG2 Attagene cis-reporter, FoxO element, mRNA; actives raise or lower the signal
Procedure, shortened: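 Values reflect reporter mRNA induction or loss in HepG2 cells 24 h post-dosing, fitted bidirectionally with DMSO as negative control and baseline. Detection used RT-PCR and fluorescence capillary electrophoresis.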

[17] = ATG_GATA_CIS: Attagene CIS-FACTORIAL HepG2 Assay for human GATA Binding Protein (AID 2282944); details: HepG2 GATA cis-element reporter, Attagene multiplex mRNA; actives raise or lower the signal
Procedure, shortened: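 Read-out: fluorescent reporter mRNA fragments resolved by capillary electrophoresis after RT-PCR. Human liver HepG2 cells carried transiently transfected cis-regulated reporter constructs; chemicals incubated 24 h; gain or loss of signal fitted relative to DMSO.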

[18] = ATG_GLI_CIS: Attagene CIS-FACTORIAL HepG2 Assay for human Zinc Finger Protein GLI1 (AID 2282945); details: HepG2, Attagene cis-factorial reporter mRNA, GLI element; actives raise or lower the signal
Procedure, shortened: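 HepG2 cells transiently transfected with cis-promoter multiplexed reporter units report endogenous transcription factor activity. After 24 h chemical exposure, reporter mRNA was quantified by RT-PCR, 6-FAM labelling, HpaI digestion and capillary electrophoresis, with bidirectional fitting against DMSO.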

Measured: AC50

Chain of Retinoic acid receptor alpha (Homo sapiens) (P10276 whole entry, looked up): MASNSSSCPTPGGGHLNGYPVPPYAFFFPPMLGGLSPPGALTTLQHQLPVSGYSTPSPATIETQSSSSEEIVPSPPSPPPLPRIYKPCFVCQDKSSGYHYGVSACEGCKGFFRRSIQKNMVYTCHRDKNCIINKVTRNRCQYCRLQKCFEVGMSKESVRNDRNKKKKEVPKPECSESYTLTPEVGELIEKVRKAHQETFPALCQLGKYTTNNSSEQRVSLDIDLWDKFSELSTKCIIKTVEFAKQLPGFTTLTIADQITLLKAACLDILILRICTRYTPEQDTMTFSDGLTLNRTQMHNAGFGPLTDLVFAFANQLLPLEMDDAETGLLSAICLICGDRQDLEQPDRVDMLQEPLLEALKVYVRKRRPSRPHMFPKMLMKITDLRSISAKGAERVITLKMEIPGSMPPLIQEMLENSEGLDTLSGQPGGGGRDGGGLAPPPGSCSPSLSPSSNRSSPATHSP
Chain of Aryl hydrocarbon receptor (Homo sapiens) (P35869 whole entry, looked up): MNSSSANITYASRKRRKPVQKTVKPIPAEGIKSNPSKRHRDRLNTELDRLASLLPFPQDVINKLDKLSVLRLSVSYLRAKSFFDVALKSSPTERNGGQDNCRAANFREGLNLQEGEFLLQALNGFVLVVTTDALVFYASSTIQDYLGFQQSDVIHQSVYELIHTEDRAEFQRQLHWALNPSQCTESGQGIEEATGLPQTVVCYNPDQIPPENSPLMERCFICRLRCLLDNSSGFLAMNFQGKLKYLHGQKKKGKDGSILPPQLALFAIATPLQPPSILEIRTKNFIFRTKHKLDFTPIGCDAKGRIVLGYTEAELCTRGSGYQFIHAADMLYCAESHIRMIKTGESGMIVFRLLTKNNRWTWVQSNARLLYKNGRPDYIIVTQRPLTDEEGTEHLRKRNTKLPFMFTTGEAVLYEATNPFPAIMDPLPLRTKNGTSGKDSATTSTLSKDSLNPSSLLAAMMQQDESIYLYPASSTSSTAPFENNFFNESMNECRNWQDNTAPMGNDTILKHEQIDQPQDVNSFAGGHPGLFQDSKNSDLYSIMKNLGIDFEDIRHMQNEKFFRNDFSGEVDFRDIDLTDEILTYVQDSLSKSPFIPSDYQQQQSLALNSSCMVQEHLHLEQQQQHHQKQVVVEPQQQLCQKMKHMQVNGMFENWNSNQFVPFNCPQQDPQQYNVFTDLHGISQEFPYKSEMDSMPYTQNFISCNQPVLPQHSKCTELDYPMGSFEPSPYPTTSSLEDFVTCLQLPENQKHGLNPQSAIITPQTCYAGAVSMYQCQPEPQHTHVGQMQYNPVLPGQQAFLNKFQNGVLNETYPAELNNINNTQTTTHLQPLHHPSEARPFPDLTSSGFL
Chain of Hepatocyte nuclear factor 3-beta (Homo sapiens) (Q9Y261 whole entry, looked up): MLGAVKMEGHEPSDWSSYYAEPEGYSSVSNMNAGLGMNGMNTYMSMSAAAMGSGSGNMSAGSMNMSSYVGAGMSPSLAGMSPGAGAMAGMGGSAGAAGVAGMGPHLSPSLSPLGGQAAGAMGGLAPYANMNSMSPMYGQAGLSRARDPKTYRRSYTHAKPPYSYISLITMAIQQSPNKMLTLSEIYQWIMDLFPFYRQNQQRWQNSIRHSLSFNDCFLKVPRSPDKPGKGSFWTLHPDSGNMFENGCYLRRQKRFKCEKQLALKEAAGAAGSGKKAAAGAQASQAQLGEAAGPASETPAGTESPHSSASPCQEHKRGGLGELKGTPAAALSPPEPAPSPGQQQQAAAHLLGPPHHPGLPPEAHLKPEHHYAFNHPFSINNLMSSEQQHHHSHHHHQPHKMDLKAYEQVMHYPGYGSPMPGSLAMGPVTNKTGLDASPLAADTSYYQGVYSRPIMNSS
Chain of CCAAT/enhancer-binding protein beta (Homo sapiens) (P17676 whole entry, looked up): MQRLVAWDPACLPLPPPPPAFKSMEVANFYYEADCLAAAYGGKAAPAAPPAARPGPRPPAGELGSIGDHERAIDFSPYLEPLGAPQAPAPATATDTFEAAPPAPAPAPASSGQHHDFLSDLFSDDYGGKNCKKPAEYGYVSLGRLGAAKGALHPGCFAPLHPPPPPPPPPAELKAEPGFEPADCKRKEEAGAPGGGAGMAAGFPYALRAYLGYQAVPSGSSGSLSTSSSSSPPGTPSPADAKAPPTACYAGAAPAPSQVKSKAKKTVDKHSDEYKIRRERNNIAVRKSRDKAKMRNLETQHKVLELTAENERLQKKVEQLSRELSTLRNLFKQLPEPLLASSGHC
Chain of Transcription factor E2F1 (Homo sapiens) (Q01094 whole entry, looked up): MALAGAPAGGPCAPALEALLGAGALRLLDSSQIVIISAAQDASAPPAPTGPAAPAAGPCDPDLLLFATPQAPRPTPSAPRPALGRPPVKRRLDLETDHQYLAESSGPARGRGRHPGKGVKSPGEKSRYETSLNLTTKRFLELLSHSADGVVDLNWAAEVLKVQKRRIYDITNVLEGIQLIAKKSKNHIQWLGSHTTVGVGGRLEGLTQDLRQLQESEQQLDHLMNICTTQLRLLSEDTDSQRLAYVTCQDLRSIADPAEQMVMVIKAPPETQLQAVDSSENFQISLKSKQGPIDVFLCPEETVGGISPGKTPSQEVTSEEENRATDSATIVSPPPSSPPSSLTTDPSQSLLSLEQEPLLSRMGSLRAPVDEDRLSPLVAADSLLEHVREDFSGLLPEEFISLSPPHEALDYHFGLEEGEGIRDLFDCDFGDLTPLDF

CC(C)Nc1nc(N)nc(Cl)n1
inactive: all assays above

Nc1ccc2c(O)cc(S(=O)(=O)O)cc2c1
active: [5] 25.9 µM
not listed: [15]
inactive: all other assays above

C[C@H]1O[C@@H](O[C@H]2[C@@H](O)C[C@H](O[C@H]3[C@@H](O)C[C@H](O[C@H]4CC[C@@]5(C)[C@H](CC[C@@H]6[C@@H]5C[C@@H](O)[C@]5(C)[C@@H](C7=CC(=O)OC7)CC[C@]65O)C4)O[C@@H]3C)O[C@@H]2C)C[C@H](O)[C@@H]1O
active: [1] 0.0776 µM | [2] 0.0593 µM | [3] 2.56 µM | [4] 0.11 µM | [12] 0.163 µM | [14] 0.145 µM | [16] 0.202 µM | [17] 0.335 µM
not listed: [9]
inactive: all other assays above

Cc1ncc[nH]1
not listed: [9] | [17]
inactive: all other assays above

CCCC1O[C@@H]2C[C@H]3[C@@H]4CCC5=CC(=O)C=C[C@]5(C)[C@H]4[C@@H](O)C[C@]3(C)[C@]2(C(=O)CO)O1 (some centres undefined)
active: [2] 56.5 µM | [4] 100 µM | [6] 165 µM | [10] 100 µM
not listed: [9] | [17]
inactive: all other assays above

O=C(CS)OCCOC(=O)CS
active: [3] 72.7 µM | [4] 49.1 µM | [5] 24.9 µM | [6] 58.7 µM | [8] 27.5 µM | [10] 58.7 µM
inactive: all other assays above

Cc1ccc(OC(=O)c2ccccc2O)cc1
active: [6] 122 µM
not listed: [7]
inactive: all other assays above
